DNA Pol III inh = inhibitors of bacterial DNA polymerase III holoenzyme. Potency, µM (highest dose often 57.1 µM), for inactives: at the top dose activity change, negative = inhibition. reconstituted DNA polymerase III holoenzyme replication, biochemical. actives 0.25% (n = 71,000)
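Reconstituted *E. coli* holoenzyme (0.35 nM Pol III, 1 nM beta, 154 nM SSB, 2 nM primase) was preincubated with compound for 15 min at RT. Synthesis on 1.4 nM ssM13Gori ran 35 min, then was stopped with PicoGreen/EDTA and read as dsDNA fluorescence.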
ERK AVP inh = vasopressin-driven ERK pathway inhibition; AID 995; Potency, µM (series often up to 57.5 µM), inactives show top-dose activity, negative = inhibition, most hits filed as inhibitors; HEK293-V1b, vasopressin-stimulated pERK AlphaScreen; actives 0.99% (n = 72,000); further: nearly all actives have a fitted effect of over 55% in size
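HEK293 cells stably expressing V1b receptor, preincubated 30 min at 37 °C with compound, then stimulated 5 min with 25 nM vasopressin. Phospho-ERK by AlphaScreen SureFire after 5 h RT; normalized to DMSO and vasopressin; AC50 by Hill fit.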
Luciferase inh = inhibitors of firefly luciferase | AID 411 | actives 2.2% (n = 72,000) | P08659 | Potency, µM (series often up to 57.1 µM), inactives show at the highest dose activity change, negative = inhibition, usual class: inhibitors | purified firefly luciferase, luminescence, 8 min; further: nearly all actives have a fitted effect of over 40% in size
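Titration-based qHTS; buffer 50 mM imidazole pH 7.2, 50 mM KCl, 7 mM MgCl2, 10 uM ATP, 0.01% Tween 20, 0.05% BSA; luciferase/luciferin detector mix added after compound; 8 min, ambient; luminescence.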
15-hLO inh = inhibitors of human 15-lipoxygenase (ALOX15). Potency, µM (titrated, usually from 57.1 µM), for inactives: at the highest dose activity change, negative = inhibition, actives largely listed as inhibitors. AID 887. actives 1.4% (n = 74,000). purified 15hLO-1, xylenol orange hydroperoxide absorbance; further: nearly all actives have a fitted effect of over 55% in size
Target sequence (P16050 whole entry, looked up): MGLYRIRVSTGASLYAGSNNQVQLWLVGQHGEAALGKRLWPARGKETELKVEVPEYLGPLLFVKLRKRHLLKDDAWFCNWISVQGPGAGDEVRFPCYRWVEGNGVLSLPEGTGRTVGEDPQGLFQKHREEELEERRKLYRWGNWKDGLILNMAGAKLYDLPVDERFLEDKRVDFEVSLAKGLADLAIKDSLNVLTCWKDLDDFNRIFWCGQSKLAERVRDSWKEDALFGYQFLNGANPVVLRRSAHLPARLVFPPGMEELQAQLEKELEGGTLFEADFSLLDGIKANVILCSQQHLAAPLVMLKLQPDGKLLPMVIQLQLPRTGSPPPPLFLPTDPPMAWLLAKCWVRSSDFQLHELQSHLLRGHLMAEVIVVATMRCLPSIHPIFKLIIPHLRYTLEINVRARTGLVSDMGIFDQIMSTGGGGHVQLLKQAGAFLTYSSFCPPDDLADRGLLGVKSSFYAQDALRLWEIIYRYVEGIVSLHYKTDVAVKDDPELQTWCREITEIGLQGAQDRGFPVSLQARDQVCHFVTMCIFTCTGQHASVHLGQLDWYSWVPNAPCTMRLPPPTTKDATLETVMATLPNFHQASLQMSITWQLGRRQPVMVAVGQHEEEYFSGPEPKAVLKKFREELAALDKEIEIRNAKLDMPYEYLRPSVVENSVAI
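Purified human 15hLO-1 (40 nM) in 25 mM Hepes pH 7.5, 0.01% Triton X-100, preincubated 15 min RT with compound, then 50 uM arachidonic acid for 6 min. Hydroperoxide read by ferrous/xylenol orange, 30 min; 573/405 nm absorbance ratio gave progress.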
Tau filament bind = binds recombinant human tau filaments; P10636; recombinant tau filaments, thioflavin S fluorescence, 15 h; filaments grown with octadecylsulfate alongside compound; Potency, µM (series often up to 57.1 µM), for inactives: top-dose activity change, negative = inhibition; actives 2% (n = 71,000); AID 596;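 further: actives lower thioflavin S fluorescence by blocking filaments or displacing dye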
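Read-out: ThS fluorescence, 450 nm excitation/510 nm emission; lower signal marks blocked filament formation or displaced dye. Tau at 1 uM with 30 uM ODS, 10 uM ThS, 5 mM DTT, 100 mM NaCl, 10 mM HEPES pH 7.4; 15 h, 37 C.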
Bst PK mod = alters activity of Bacillus stearothermophilus pyruvate kinase | purified pyruvate kinase, luminescence ATP production; ribose 5-phosphate activator present at AC10 | actives 1.2% (n = 51,000) | Potency, µM; in the data active means potency below about 11 µM; inconclusive means mostly about 12 µM to 25 µM;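 the screen sought inhibitors and activators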;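 further: scaled between full activation by ribose 5 phosphate and full inhibition by luteolin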
* marks the source's active call; other numbers are inactive results; [ ] = another dose, or the depositor's remark. This is a sample that favours compounds with a hit; in the whole collection about 6% have one here. Unless noted, the call rests on the fitted dose curve; in most records, active means well fitted curve in the direction sought with a large enough effect; inconclusive means small, poorly fitted or top-dose-only effect, or another doubt; inactive means no such curve, though single readings can be large; an effect the other way counts as inactive or inconclusive. Unless noted, on the % scale 0 is the no-effect control and ±100 the full control effect; potency means the concentration at half of the fitted maximal effect.

For CCCCCOc1ccc(N2C(=O)CC(N(O)c3ccccc3)C2=O)cc1 (configuration not stated) the results were DNA Pol III inh -3.6%, ERK AVP inh -13.5%, Luciferase inh 2.6%, 15-hLO inh -5.0%, Tau filament bind 12.6µM* and Bst PK mod >57.
For Cc1ccc(N=Cc2nc(-c3ccco3)oc2O)cc1 the results were DNA Pol III inh -0.9%, ERK AVP inh -0.9%, Luciferase inh 15.8µM*, 15-hLO inh -28.9%, Tau filament bind 4.3% and Bst PK mod inconclusive.
Screening CCOC(=O)C1=C(N)n2c(s/c(=C/c3ccco3)c2=O)=C(C(=O)OC)C1c1ccco1 (configuration not stated) returned DNA Pol III inh -4.8%, ERK AVP inh inconclusive, Luciferase inh -1.2%, 15-hLO inh -28.1%, Tau filament bind 3.16µM* and Bst PK mod >57.
Cn1cnnc1SCC(=O)c1ccc2c(c1)CCCC2 was read as DNA Pol III inh -1.0%, ERK AVP inh -5.2%, Luciferase inh -11.9%, 15-hLO inh -3.3% and Tau filament bind -6.0%.
For COc1ccc(OC)c(S(=O)(=O)Nc2ccc(O)c3ccccc23)c1 the results were DNA Pol III inh -2.5%, ERK AVP inh -12.7%, Luciferase inh -5.0%, 15-hLO inh 25.1µM*, Tau filament bind 25.1µM* and Bst PK mod >57.
For COc1ccccc1N1CCN(C[C@@H](C(=O)NC(C)(C)C)c2ccccc2)CC1 the results were DNA Pol III inh -5.1%, ERK AVP inh -4.8%, Luciferase inh 2.9%, 15-hLO inh 15.8µM* and Tau filament bind inconclusive.
For COc1ccc(Oc2ncc3nc(C)c(=O)n(Cc4ccc(F)cc4)c3n2)cc1 the results were DNA Pol III inh -9.0%, ERK AVP inh -11.8%, Luciferase inh -0.5%[11.4 µM], 15-hLO inh -9.7% and Tau filament bind -23.4%.
Screening CC1=C(/C=C/C(C)=C/C=C/C(C)=C/CO)C(C)(C)CCC1 returned DNA Pol III inh -5.2%, ERK AVP inh 29.8%, 15-hLO inh inconclusive and Tau filament bind 31.6µM*.
Screening COc1ccc2[nH]c(C(=O)O)c(NS(=O)(=O)c3ccc(OC)c(OC)c3)c2c1 returned DNA Pol III inh -7.1%, ERK AVP inh -9.6%, Luciferase inh -0.7%, 15-hLO inh -22.3% and Tau filament bind 20µM*.
Screening Cc1cc(C)c2c(=O)n(CC(=O)N3CCC(Cc4ccccc4)CC3)sc2n1 returned DNA Pol III inh -9.3%, ERK AVP inh -13.6%, Luciferase inh -26.8%, 15-hLO inh inconclusive and Tau filament bind -19.6%.
`CCOC(=O)c1ccccc1NC(=O)c1ccc(NS(C)(=O)=O)cc1` gave DNA Pol III inh -3.0%, ERK AVP inh 25.1µM*, Luciferase inh -0.6%, 15-hLO inh -10.5% and Tau filament bind -5.1%.
Screening c1coc(-c2nc3nc4ccccc4nc3n2CC2CCCO2)c1 (configuration not stated) returned DNA Pol III inh -10.6%, ERK AVP inh -27.8%, Luciferase inh -4.2%, 15-hLO inh inconclusive, Tau filament bind -6.9% and Bst PK mod >57.
For Cc1ccnc(Nc2nc3ccccc3o2)n1 the results were DNA Pol III inh 2.6%, ERK AVP inh 13.8%, Luciferase inh 6.31µM*, 15-hLO inh 55.7% and Tau filament bind -7.6%.
`Cc1ccc(-c2nc3cc(N)ccc3o2)c(C)c1` gave DNA Pol III inh -12.6%, ERK AVP inh 0.9%, Luciferase inh -1.2%, 15-hLO inh -2.9%, Tau filament bind 4.9% and Bst PK mod >57.
`COc1ccc(-c2coc3ccc(O[C@@H]4O[C@@H](COC(C)=O)[C@@H](OC(C)=O)[C@@H](OC(C)=O)[C@H]4OC(C)=O)c(OC(C)=O)c3c2=O)cc1` gave DNA Pol III inh -4.9%, Luciferase inh 1.4%[11.4 µM] and Tau filament bind inconclusive.
O=C(N1CCOCC1)N1CCN(c2nc(-c3ccc(F)cc3)cs2)CC1 was read as DNA Pol III inh -4.0%, ERK AVP inh 0.3%, Luciferase inh 15.8µM*, 15-hLO inh -8.7%, Tau filament bind 18.1% and Bst PK mod inactive.
`Cc1cc(C(=O)CSc2nnc(-c3ccco3)o2)c(C)n1Cc1ccco1` gave DNA Pol III inh -23.6%, ERK AVP inh -22.8%, Luciferase inh -1.7%, 15-hLO inh 25.1µM*, Tau filament bind 34.3% and Bst PK mod >57.
For CCCn1c(C)nc2c(NCCCCN(C)C)nc(C)nc21 the results were DNA Pol III inh 0.6%, ERK AVP inh -7.2%, 15-hLO inh -1.2% and Tau filament bind 3.2%.

Source: PubChem
